Measurements: PubChem BioAssay AID588849 (Broad Institute, 2011)
Measured potencies and affinities stand elsewhere. Activity calls are given as the source filed them. No rule for the calls is given here.

Target: CAAX prenyl protease 2 (Homo sapiens) (UniProt Q9Y256)
Assay: inhibition of Ras-converting CAAX protease Rce1 – biochemical, yeast membranes, quenched-peptide fluorescence, cherry-pick, dose response (AID 588849)
Settings: yeast membrane fractions expressing human Rce1, quenched-peptide fluorescence, 4 h; series mostly up to 10 µM

CAAX prenyl protease 2 (Homo sapiens), sequence (Q9Y256 whole entry, looked up): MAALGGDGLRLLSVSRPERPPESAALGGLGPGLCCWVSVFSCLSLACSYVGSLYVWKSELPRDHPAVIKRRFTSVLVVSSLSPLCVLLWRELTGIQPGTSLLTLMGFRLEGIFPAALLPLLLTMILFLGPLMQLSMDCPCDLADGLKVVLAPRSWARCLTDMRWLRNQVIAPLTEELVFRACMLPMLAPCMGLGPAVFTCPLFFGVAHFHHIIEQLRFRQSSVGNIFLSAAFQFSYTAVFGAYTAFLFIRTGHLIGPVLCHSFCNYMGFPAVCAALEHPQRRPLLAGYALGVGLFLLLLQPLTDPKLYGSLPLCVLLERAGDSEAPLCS

Compound | outcome
CC(Cc1cccs1)NC(=O)Nc1ccc([N+](=O)[O-])cc1 (stereo not drawn) | inactive
COc1ccc(/C=N/NC(=O)c2ccc(Cl)cc2)cc1COC(C)=O | inactive
Cc1cc(Cl)c2oc(C(=O)N3CCN(C(=O)c4ccco4)CC3)c(C)c2c1 | inactive
CSc1ccc(C(=O)C2CCCN(C(=O)c3cccnc3SC)C2)cc1 (stereo not drawn) | inactive
CN(C)CCN(C(=O)c1ccc2ccccc2c1)c1nc2ccc(Br)cc2s1 | inactive
COc1ccc(C(CNC(=O)COc2cc(C)c(Cl)c(C)c2)N2CCCCC2)cc1 (stereo not drawn) | inactive
COc1cccc(-c2nc(C#N)c(N3CCN(C(=O)c4ccco4)CC3)o2)c1 | inactive
N#CC(/C(=N/S(=O)(=O)c1cccs1)c1ccccc1)c1nc2ccccc2[nH]1 (stereo not drawn) | inactive
Cc1cc(N/N=C/c2ccc(O)c(C)c2O)nc(-c2ccccc2O)n1 | inactive
COc1cc2cc(C(=O)O)[nH]c2c(OC)c1OC | inactive
CCN(C(=O)COC(=O)c1cc(-c2cccs2)nc2ccccc12)C1CCS(=O)(=O)C1 (stereo not drawn) | inactive
CCNC(=S)NNC(=O)CCn1cc(C)cn1 | inactive
O=C(O)CCCC[C@@H]1SC[C@@H]2NC(=O)N[C@@H]21 | inactive
CC(C)c1ccc(/C=C2\SC(=S)N(CCC(=O)NCCCn3ccnc3)C2=O)cc1 | inactive
CCS(=O)(=O)Nc1c(C(=O)O)[nH]c2ccccc12 | inactive
O=S(=O)(c1ccccc1)c1nc(-c2ccco2)oc1N1CCCCC1 | inactive
COc1cccc(-c2ccc(-c3noc(-c4ccccc4F)n3)c(OC)n2)c1 | inactive
Cc1cc(C)cc(Nc2nc(-c3ccc(S(=O)(=O)N4CCCC4)cc3)cs2)c1 | inactive
